# HT1080NT lethal: kills 2HG-producing HT-1080-NT fibrosarcoma cells; hit rate 1.6% among 360,000; Potency, µM (series often up to 46.1 µM), inactives show at the highest dose activity, negative = less viability, usual class: cytotoxic; AID 686970; HT-1080-NT fibrosarcoma viability, CellTiter-Glo ATP luminescence, 48 h;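 further: NT is the 2HG producing partner of a matched IDH1 knockdown line; 0% = DMSO-treated cells and -100% = media-only wells without cells; nearly all actives have a fitted effect of over 55% in size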
#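 A 48-hour cytotoxicity screen used HT-1080-NT cells plated 2 hours before compound delivery. ATP-based CellTiter-Glo luminescence measured viability, normalized to DMSO and no-cell controls.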
# KB-3-1 cytotox: kills parental KB-3-1 adenocarcinoma cells | KB-3-1 viability, CellTiter-Glo ATP luminescence, 72 h | Potency, µM (titrated, usually from 46.1 µM), hits mostly cytotoxic | hit rate 1.4% among 400,000 | AID 1347075; further: nearly all actives have a fitted effect of over 60% in size
#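 Using CellTiter-Glo luminescence, growth of non-resistant KB-3-1 adenocarcinoma cells is assessed 72 h after pin-tool compound addition at 37 °C. Normalized responses across the concentration series yield fitted curves.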
# TDP1 cell CPT: growth inhibition of DT40 Tdp1-/-;hTDP1 cells with camptothecin (screen for TDP1 inhibitors); chicken DT40 Tdp1-/-;hTDP1 cells + 20 nM CPT, ATP luminescence, 48 h; Potency, µM (titrated, usually from 46.2 µM), for the others: at the top dose activity change, negative = growth inhibition, actives largely listed as inhibitors; hit rate 12% among 420,000; further: nearly all actives have a fitted effect of over 55% in size
#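 Chicken DT40 Tdp1-/- cells complemented with human TDP1, 400 cells/well, exposed to compounds plus 20 nM camptothecin for at least 48 h at 37 C; viability read as ATP content by CellTiter-Glo luminescence.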
# HT1080 IDH1KD tx: kills HT-1080 cells with IDH1 knockdown; Potency, µM (top dose mostly 46.1 µM), without a hit: at the highest dose activity, negative = toxicity, hits mostly cytotoxic; hit rate 2% among 360,000; HT-1080 IDH1 knockdown viability, ATP luminescence, 48 h; AID 686971;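 further: 0% = DMSO wells and -100% = cell-free medium wells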
#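 % activity derives from luminescence (CellTiter-Glo), normalised to DMSO and no-cell wells. HT-1080-IDH1KD cells, 750/well, had 48 h compound exposure at 37 °C.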
# KB-V1 cytotox: kills drug-selected multidrug resistant KB-V1 cells; KB-V1 MDR cells viability, CellTiter-Glo, 72 h; Potency, µM (highest dose often 46.1 µM), usual class: cytotoxic; hit rate 3.4% among 400,000; AID 1347076; further: nearly all actives have a fitted effect of over 60% in size
#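 qHTS viability screen in drug-selected KB-V1 MDR cells: 72 h compound treatment at 37 degrees C, ATP luminescence end point.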
# DT40 TDP1 no CPT: qHTS for Inhibitors of human tyrosyl-DNA phosphodiesterase 1 (TDP1): qHTS in cells in absence of CPT; DT40 Tdp1-/- hTDP1 cells, no CPT, ATP luminescence, 48 h; Potency, µM (top dose mostly 46.2 µM), inactives show at the highest dose activity change, negative = growth inhibition, most hits filed as inhibitors; hit rate 15% among 420,000; AID 686978, 2013; further: nearly all actives have a fitted effect of over 55% in size
#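 Growth of hTDP1-complemented DT40 Tdp1-knockout cells is measured by ATP luminescence after at least 48 hr compound exposure at 37 °C, with DMSO substituting for the 20 nM CPT used in the parallel screen.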
# The depositor's hits bear a star; i = inactive; ? = inconclusive; . = no result shown; [ ] = dose if it differs, or a comment. Sampled rows, rich in hits. Any-hit rate of the full collection: about 19%. The call rests on the fitted dose curve; in most records, active means well fitted curve in the direction sought with a large enough effect; inconclusive means small, poorly fitted or top-dose-only effect, or another doubt; inactive means no such curve, though single readings can be large; an effect the other way counts as inactive or inconclusive. Unless noted, on the % scale 0 is the no-effect control and ±100 the full control effect; potency means the concentration at half of the fitted maximal effect.
SMILES,HT1080NT lethal,KB-3-1 cytotox,TDP1 cell CPT,HT1080 IDH1KD tx,KB-V1 cytotox,DT40 TDP1 no CPT
O=C(NCc1cccs1)c1nn(-c2ccccc2Cl)nc1CO,.,.,-20%,.,.,?
Cc1ccc(NC(=O)CSc2nc3c(oc4ccccc43)c(=O)n2-c2ccc(F)cc2)c(C)c1,.,i,-22%,.,i,-23%
C[C@@H](C(=O)NC1CCN(Cc2ccccc2)CC1)N1C(=O)N2CCc3c([nH]c4ccccc34)[C@@]2(C)C1=O,-2%,i,23µM*,1%,i,?
N#Cc1c(C(F)(F)F)cc(-c2cccs2)nc1SCC(=O)Nc1ccc(Cl)cc1,.,i,16µM*,.,i,?
Cc1ccc(C(=O)COC(=O)CCC(=O)Nc2ccc(Oc3cc(C)ccc3C(C)C)cc2)cc1,.,i,?,.,i,?
O=C1C(O)=C(O)C(=O)c2ccccc21,-20%,i,?,-17%,i,?
c1ccc(Cc2c(C3CCCCC3)nc3c4ccccc4ccn23)cc1,-3%,?,?,4%,i,12µM*
O=C(O)c1ccc(NC(=O)c2cc3c([nH]c2=O)CCCC3=O)cc1,.,?,-3%,.,?,-13%
CCOC(=O)C1=CCN(S(=O)(=O)c2ccc(Cl)cc2)C1c1ccccc1 (configuration not stated),-8%,?,?,-16%,?,?
CC(C)c1cccc(-c2csc(C(C)(O)c3ccncc3)n2)c1 (configuration not stated),?,?,12µM*,?,?,13µM*
O=C(NCCC1CCCCN1S(=O)(=O)c1ccc(F)cc1)C(=O)NCCN1CCOCC1 (configuration not stated),10%,i,1%,13%,i,4%
COc1ccc(N2CCN(C(=O)c3ccc(NS(=O)(=O)c4cccs4)cc3)CC2)cc1,-3%,i,?,0%,i,13µM*
COc1ccc(-c2sc3ccc(N4CCOCC4)cc3c2C#CCCO)cc1,23µM*,?,6.5µM*,23µM*,?,4.6µM*
COc1ccc(C(=O)N2N=C(c3ccc(NS(C)(=O)=O)cc3)CC2c2cccs2)cc1 (configuration not stated),-14%,i,-17%,-28%,i,?
C=CCc1ccccc1OCC(O)CN1CCOCC1 (configuration not stated),2%,i,-8%,-1%,i,-22%
CCCOC(=O)c1ccc(NC(=O)c2nc3nc(C)cc(C)n3n2)cc1,18%,i,0%,21%,?,?
COc1ccc(NC(=S)NN(C)C(=S)Nc2ccc(OC)cc2)cc1,1.5µM*,?,?,1.3µM*,?,?
Cc1ccccc1OCC(O)Cn1c(NCc2ccco2)nc2c1c(=O)n(C)c(=O)n2C (configuration not stated),-22%,i,12µM*,0%,?,10µM*
O=C1c2c([N+](=O)[O-])cc([N+](=O)[O-])cc2S(=O)N1Cc1ccccc1 (configuration not stated),10%,i,1%,2%,i,17%
Cc1nn(Cc2cccc(C(=O)NC34CC5CC(CC(C5)C3)C4)c2)c(C)c1Br,?,i,?,?,?,?
O=C1/C(=C/C=C/c2ccco2)SC(=S)N1c1ccc(O)cc1,-19%,i,18µM*,-20%,i,?
Cc1cccc(N=N/C(=C\O)C(=O)c2cccs2)c1,?,i,?,13µM*,26µM*,?
COc1cc2cc(CNc3ccc(C)cc3)c(=O)n(CC(=O)Nc3ccc(F)cc3F)c2cc1OC,.,.,?,.,.,16µM*
Cc1ccc(C)c(NC(=S)NCCc2c[nH]c3ccccc23)c1,-29%,i,?,-21%,?,13µM*
Cc1noc(C)c1S(=O)(=O)N(CC(=O)N1CCc2ccccc21)c1ccc(C(C)C)cc1,3%,i,7%,2%,i,?
SMILES,HT1080NT lethal,KB-3-1 cytotox,TDP1 cell CPT,HT1080 IDH1KD tx,KB-V1 cytotox,DT40 TDP1 no CPT
COc1cccc(CNC(=O)COC(=O)c2ccc(-c3ccc(O)cc3)cc2)c1,?,i,?,21µM*,?,3.3µM*
COc1cccc(-c2ccc3c(N)c(C(=O)Nc4ccc(Cl)cc4F)sc3n2)c1,.,i,-24%,.,i,?
O=C(NNC(=O)c1cccs1)c1ccc(Cl)nc1,12%,i,12%,15%,i,-12%
CCCC(=O)NC1=C(Cl)C(=O)c2ccccc2C1=O,?,?,0.65µM*,7.3µM*,?,0.65µM*
Cc1cccc(C)c1NC(=O)CN1CCc2ccccc2C1,-1%,i,10µM*,1%,i,16µM*
Cc1ccc(-c2cc(C(=O)N/N=C/c3c(C)nn(C)c3C)c3ccccc3n2)cc1C,?,i,12µM*,?,?,10µM*
CC1CN(CC(=O)NN=C(c2ccccc2)c2ccccc2)CC(C)O1 (configuration not stated),13%,i,?,0%,i,-14%
COc1ccc(Cl)cc1NC(=O)CNc1ccccc1CN(C)C1CCCCC1,?,i,?,16µM*,?,?
COc1cccc(O)c1O,.,.,3.7µM*,.,.,4.6µM*
COc1ncnc2c1ncn2CCCN[C@H](C)c1cccc2ccccc12,4%,i,1%,-12%,i,1%
COc1cc(C2C=C(Nc3ccccc3)C(=O)N2c2ccccc2)ccc1O (configuration not stated),-2%,i,?,-7%,?,?
COCC1CCCCN1C(=O)c1ccc2nc(Cc3ccc(OC)c(OC)c3)oc2c1 (configuration not stated),-4%,i,12µM*,-4%,i,?
CCCCN(CCCC)CP(=O)(c1ccccc1)c1ccccc1,?,i,16µM*,?,i,15µM*
COc1ccc(NC(=O)Oc2ccccc2)cc1Cl,22%,i,-13%,4%,i,-16%
CC(=O)Nc1ccc(C(=O)N/N=C/c2cc(Br)cc(Br)c2O)cc1,?,i,12µM*,?,i,10µM*
O=C(O)c1ccc(S(=O)(=O)N(Cl)Cl)cc1,.,.,-1%,.,.,1%
Cc1cccc(NS(=O)(=O)c2ccc(C)c(C(=O)NCC(c3cccs3)N3CCOCC3)c2)c1 (configuration not stated),3%,i,?,0%,i,16µM*
O=C(CNC(=O)Cc1ccccc1)NCc1cccs1,13%,i,-13%,17%,i,0%

# Compound activity (PubChem BioAssay)
